The values below come from PubChem BioAssay.

This test is described as follows: compounds binding Alexa647 anti-His antibody – biochemical, small-molecule microarray, 635 nm fluorescence, artefact control for SMM control protein annotation, primary screen (AID 1128).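 Also: score merges feature fluorescence with signal-to-noise for each printed compound spot.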 The conditions noted are these: higher = more signal.
`COCCCNC(=O)[C@@]1(Cc2ccccc2N=[N+]=[N-])N=C(c2ccc(OCCCO)cc2)O[C@H]1c1ccccc1N=[N+]=[N-]` yielded a composite z-score of 1.73. `Cc1ccc(S[C@]2(C(=O)NC(C)C)CC(=O)N(Cc3ccccc3Cl)[C@@H]2c2ccc(CO)cc2I)cc1`: the composite z-score is 3.21. Compound `CC(C)c1ccc(NN2C(C(O)c3cc(C(F)(F)F)cc(C(F)(F)F)c3)C=CC3C(=O)N(c4ccccc4)C(=O)C32)cc1` (stereo not given) registered a composite z-score of 0.444.

`CCOC(=O)[C@H]1C/C=C/C[C@H](C(=O)OCC)C(=O)O[C@H]2[C@@H](OC)O[C@H](CO)[C@@H](OC(=O)Nc3cccc(F)c3)[C@@H]2OC1=O` showed a composite z-score of 1.82.

As for `C=CCC(OC(C)=O)[C@@H]1[C@@H](N(Cc2ccc(-c3cccc(C(F)(F)F)c3)o2)C(=O)c2ccc(-c3ccccc3)cc2)c2cc(OCCCO)ccc2N1C(=O)c1ccc(-c2ccccc2)cc1` (stereo not given in full), the composite z-score was -0.674.

Regarding `O=C1O[C@H](c2ccccc2)[C@H](c2ccccc2)N2[C@H]1[C@@H](C(=O)NC[C@H](O)c1ccccc1)[C@]1(C(=O)Nc3ccccc31)[C@H]2c1ccc(OCCO)cc1`, the composite z-score came to 1.77. Turning to `C=CCOC(=O)[C@H]1[C@@H]2C(=O)O[C@@H](c3ccccc3)[C@@H](c3ccccc3)N2[C@@H](c2ccc(OCCOC(=O)[C@H]3C[C@H]4C(=O)N5CCC[C@H]5C(=O)N4[C@H]3c3ccc(O)cc3)cc2)[C@]12C(=O)Nc1ccc(I)cc12`, the composite z-score is 2.88.

Compound `O=C1NC(=O)C2C1C=CC(C(O)Cc1ccccc1)N2Nc1ccc(Cl)cc1Cl` (stereo not given) came in with a composite z-score of 0.432. For the compound `CN(C)C(=O)[C@]1(Cc2ccccc2N=[N+]=[N-])N=C(c2ccc(OCCCO)cc2)O[C@@H]1c1ccccc1`, the composite z-score was found to be 1.03. For `COCCOC(=O)N1C(=O)[C@@]2(c3cc(C#CC4=CCCCC4)ccc31)[C@H](C(=O)Nc1nc3ccccc3s1)[C@H]1C(=O)O[C@H](c3ccccc3)[C@H](c3ccccc3)N1[C@@H]2c1ccc(OCCO)cc1` the value was 0.424; for `C=CC[C@@]1(C(N)=O)N=C(c2ccc(OCCCO)cc2)O[C@@H]1c1ccccc1CN=[N+]=[N-]`, 2.78; for `C#CCN(CC1=CCCCC1)[C@H](c1ccccc1Br)[C@@H](O)Cc1ccccc1`, 0.646.

Regarding `COc1ccc(C(=O)Nc2ccc(CN3C(=O)[C@@]4(O[C@@H](CCO)[C@H]([Si](C)(C)c5ccc(OC)cc5)[C@H]4C)c4ccccc43)cc2)cc1`, the composite z-score stood at 1.42. Turning to `COC(=O)[C@@]1(Cc2ccc(F)cc2)[C@H]2c3cc(C(=O)N(C)C)n(CC4CC4)c3C[C@H]2CN1C(=O)c1ccccc1`, the composite z-score was found to be 1.54. Under `O=C(NCc1ccc(F)cc1)[C@H]1C[C@H]2C(=O)N[C@@H](Cc3ccccc3)C(=O)N2[C@H]1c1ccc(O)cc1` stands 1.53; under `COc1ccc(C(=O)Nc2ccc(CN3C(=O)[C@@]4(O[C@@H](CC(=O)N5CCC[C@H]5CO)[C@H]([Si](C)(C)c5ccc(OC)cc5)[C@H]4C)c4ccccc43)cc2)cc1`, -0.271.

As to `CN(C)CCCNC(=O)[C@@]1(c2ccc([N+](=O)[O-])cc2)CC(=O)N(C2CCCCC2)[C@@H]1c1ccc(CO)cc1`, the composite z-score is -0.0406. `C=CCN1C(=O)[C@@]2(O[C@@H](CCO)[C@H]([Si](C)(C)c3ccc(OC)cc3)[C@H]2C)c2cc(NC(=O)c3ccc(OC)cc3)ccc21` yielded a composite z-score of 0.919. For `C=C(CCCC)/C(=C/C[C@@H](OC(C)=O)c1ccccc1OCCO)c1cnc2ccccc2c1` the value was 1.46. Take `COC(=O)[C@@]1(Cc2ccc(OC)cc2)[C@H]2c3cc(C(=O)N(C)C)n(Cc4cccc5ccccc45)c3C[C@H]2CN1C(=O)c1ccccc1`: the composite z-score turned out to be 1.54. Under `CC(=O)NCCCC[C@@H]1NC(=O)[C@@H]2C[C@H](C(=O)NCCCCCCNC(=O)CS)[C@H](c3cccc(OCCO)c3)N2C1=O` stands 1.23; under `COCCOC(=O)N1C(=O)[C@@]2(c3cc(C#CCNC(N)=O)ccc31)[C@H](C(=O)NC[C@H](O)c1ccccc1)[C@H]1C(=O)O[C@H](c3ccccc3)[C@H](c3ccccc3)N1[C@@H]2c1ccccc1OCCO`, 1.06. For `COC(=O)[C@@]1(Cc2ccc(OC)cc2)[C@H]2c3cc(C(=O)N4CCCC4)n(Cc4ccccc4)c3C[C@H]2CN1C(=O)c1ccccc1` the value was 3. As to `C=C(CCCC)C(=O)CC[C@@H](OC(=O)c1cccnc1)c1ccc(CO)o1`, the composite z-score amounted to 1.18.

The compound `COc1ccc(C(=O)O[C@H]2CC[C@]3(C)C4=C(CCC3C2(C)C)[C@]2(C)CC[C@H]([C@H](C)CCCC(C)C)[C@@]2(C)CC4)cc1` (stereo not given in full) showed a composite z-score of 0.541. Take `[N-]=[N+]=NCc1ccccc1[C@@H]1OC(c2ccc(OCCCO)cc2)=N[C@]1(Cc1ccccc1N=[N+]=[N-])C(=O)N1CCOCC1`: the composite z-score worked out at 2.12.

On to `COc1ccc([Si](C)(C)[C@@H]2[C@@H](CC(=O)N3Cc4ccccc4C[C@H]3CO)O[C@]3(C(=O)N(C)c4c(Br)cc(C)cc43)[C@H]2C)cc1`, for which the composite z-score came to 0.333.

On to `C=CC[C@@]1(C(=O)NCc2ccccc2)N=C(c2ccc(OCCCO)cc2)O[C@@H]1c1ccccc1N=[N+]=[N-]`, for which the composite z-score was determined as 2.41. In the case of `CC(CO)N1C(=O)[C@@H]2C3C(=O)OCCC/C=C\[C@H]3OC23C=CCN(c2ccc4ccccc4c2)C(=O)[C@@H]13` (stereo not given in full), the composite z-score was determined as 0.339. On to `C=CCOC(=O)[C@@H]1[C@H]2C(=O)O[C@H](c3ccccc3)[C@H](c3ccccc3)N2[C@H](c2ccc(OCCOC(=O)[C@@H]3C[C@@H]4C(=O)N[C@@H](CCCC[N+](C)(C)C)C(=O)N4[C@@H]3c3cccc(OCCO)c3)cc2)[C@@]12C(=O)Nc1ccc(I)cc12`, for which the composite z-score was 1.13.

In turn, `CCOC(=O)C[C@H]1[C@H](OC(=O)Cc2ccc3c(c2)OCO3)[C@@H](NC(=O)c2ccc3ccccc3c2)c2cc(OCCCO)ccc2N1C(=O)c1ccccc1` returned a composite z-score of 0.638. Consider `[N-]=[N+]=Nc1ccccc1C[C@]1(C(N)=O)N=C(c2ccc(OCCCO)cc2)O[C@H]1c1ccccc1`, for which the composite z-score was found to be 2.45.

In turn, `COC(=O)C=C(CC(O)c1cccc(Cl)c1)OC` (stereo not given) registered a composite z-score of 1.14. `Cc1ccc(C(C)CC(O)C2C=CC3C(=O)N(c4ccccc4)C(=O)C3N2Nc2ccc([N+](=O)[O-])cc2)o1` (stereo not given) gave a composite z-score of 0.484. In turn, `[N-]=[N+]=Nc1ccccc1C[C@]1(C(=O)NCC(O)CO)N=C(c2ccc(OCCCO)cc2)O[C@H]1c1ccccc1N=[N+]=[N-]` (stereo not given in full) registered a composite z-score of 1.58.
